The values below come from PubChem BioAssay (NCI).

Each structure is given as a SMILES string. The panel holds about 83,000 compounds, 20% with a hit somewhere; the sample as a whole holds those more often.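 Note: values are percent growth. 100 is the growth of untreated cells, values between 100 and 0 indicate rising inhibition; between -100 and 0 indicates cell death.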 A number with no mark means an inactive call. The source made the active and inactive calls. Rule for the calls: active = growth percent below 10; inactive = the rest.

Holding throughout (experiment): NCI-60 one-dose screen, 48 h (100 = growth as untreated, 0 = no growth, -100 = all killed)
Details in all cases: 10 µM unless noted

In assay [1] the test system is HCT-15 colon.
Assay [2] has as its system HT29 colon.
Assay [3] concerns SNB-75 CNS.
The subject of assay [4] is SNB-19 CNS.
Assay [5] concerns U251 CNS.
In assay [6] the test system is PC-3 prostate.
Assay [7] concerns SK-MEL-5 melanoma.
Assay [8] has as its system UACC-62 melanoma.
The subject of assay [9] is LOX IMVI melanoma.
In assay [10] the test system is SK-MEL-28 melanoma.
Assay [11] deals with SK-MEL-2 melanoma.
The test system of assay [12] is EKVX NSCLC.
For assay [13], the system named is SN12C renal.
The test system of assay [14] is UO-31 renal.
For assay [15], the system named is TK-10 renal.
The subject of assay [16] is ACHN renal.
The test system of assay [17] is CAKI-1 renal.
Assay [18] has as its system A498 renal.
Assay [19] concerns CCRF-CEM leukemia.
In assay [20] the test system is MOLT-4 leukemia.

Take `CC(=O)c1ccc(Nc2nc(SCC(C)C)nc(-c3ccccc3)c2C#N)cc1`: the growth in assay [1] was 95.3%; in assay [2], 106%; in assay [3], 93.3%; in assay [4] it was 38.5%; in assay [5], 32.4%; in [6], 104%. Further, the growth in assay [7] was 99.7%; in assay [8], 75.3%; in [9] it was 86.9%; in assay [10], 101%; in assay [11] it was 76.7%; in assay [12], 88.6%. The growth in assay [13] was 95.9%; in assay [14], 111%; in assay [15] it was 98.4%; in assay [16], 47.8%; in assay [17], 69.6%; in assay [18], 107%. Also, the growth in assay [19] and in [20] was 102% in each case.
In the case of `Cc1nn(-c2ccccc2)c2ncnc(N/N=C/c3ccccc3O)c12`, the growth was 21.3% in assay [1]; 24.6% in assay [2]; 5.46% (active) in assay [3]; 17.5% in assay [4]; 11.2% in assay [5]; 25.9% in assay [6]. The growth in [7] was -70.2% (active); in [8], -11.2% (active); in assay [9], 2.3% (active); in assay [10] it was 23.2%; in [11] it was 35.4%; in assay [12], 23.7%. The growth is 8.87% (active) in [13]; -25.8% (active) in assay [14]; 40.6% in assay [15]; 3.52% (active) in [16]; 3.12% (active) in assay [17]; 58.4% in assay [18]. The growth in [19] was 8.92% (active); in assay [20], 14.3%.
For `CN(C)C(=O)c1cc(-c2ccc3ncnc(NCc4ccccc4)c3c2)cnc1N`, the growth in assay [1] is 105%; in assay [2], 101%; in [3], 33.4%; in assay [4], 88.7%; in assay [5] it was 99%; in assay [6], 85.7%. Besides, the growth in assay [7] was 93.9%; in assay [8] it was 89.3%; in assay [9] it was 75%; in [10], 91.4%; in assay [11], 95.2%; in assay [12], 47.9%. In addition, the growth is 56.7% in assay [13]; 50.6% in [14]; 21.9% in assay [15]; 69.2% in assay [16]; 27.2% in assay [17]; -2.78% (active) in assay [18]. Also, the growth in assay [19] was 88%.
Consider `COc1ccc(C2c3sc4c(C)cccc4c3Oc3nc(CC(=O)Nc4ccccc4)[nH]c(=O)c32)cc1` (stereo unspecified), for which the growth in [1] was 51.9%; in assay [2] it was 94.1%; in assay [3] it was 39.4%; in assay [4], 89%; in [5], 106%; in assay [6] it was 83.1%. In addition, the growth in assay [7] was 76.9%; in [8] it was 63.2%; in assay [9] it was 48.5%; in assay [10], 76%; in [11], 92.8%; in assay [12] it was 47.1%. Moreover, the growth was 79.1% in assay [13]; 46.7% in [14]; 141% in [15]; 92.9% in assay [16]; 46% in assay [17]; 70.6% in assay [18].
Take `Oc1ccc(CSc2nnc(-c3ccc(Cl)cc3)n2-c2ccccc2)c2cccnc12`: the growth was 14.4% in assay [1]; 92.7% in assay [2]; 16.6% in assay [3]; 13.3% in assay [4]; 3.32% (active) in assay [5]; 19.1% in [6]. Also, the growth in assay [7] was 5.67% (active); in assay [8] it was 9.41% (active); in assay [9], 29.5%; in assay [10] it was 42.4%; in assay [11], 35.2%; in assay [12], 28.6%. Further, the growth in assay [13] was 33.2%; in assay [14] it was 0.657% (active); in assay [15] it was 28.2%; in [16] it was 30.5%; in assay [17] it was 48.7%; in [18], 50.2%. Moreover, the growth was 20.8% in [19] and 28.5% in assay [20].
Take `C#CCOc1ccc(/C=N\Nc2nc(-c3ccc(C)cc3)cs2)cc1OC`: the growth is 86.1% in [1]; 88.2% in assay [2]; 114% in assay [3]; 95.2% in assay [4]; 89.3% in [5]; 69.6% in assay [6]. In addition, the growth in assay [7] was 71.6%; in [8], 74.7%; in assay [9] it was 93.7%; in assay [10] it was 89.9%; in assay [11], 96.1%; in assay [12], 65.3%. Moreover, the growth is 89.2% in [13]; 78.3% in assay [14]; 166% in assay [15]; 103% in [16]; 115% in [17]; 81.2% in assay [18]. Further, the growth was 90.4% in assay [19] and 79.5% in assay [20].
Consider `COc1ccccc1-n1cc(C#N)c(N)c1C(=O)c1ccc(C)cc1`, for which the growth in assay [1] is 47.1%; in assay [2] it was 73.7%; in assay [3], 82%; in assay [4] it was 77.1%; in assay [5] it was 79.4%; in assay [6], 74.5%. The growth in assay [7] was 92%; in assay [8], 22.2%; in assay [9], 80.1%; in [10] it was 73.9%; in [11], 79.1%; in assay [12], 89.1%. Further, the growth in [13] is 91.1%; in assay [14] it was 90%; in [15], 102%; in assay [16], 101%; in assay [17], 78.5%; in assay [18], 74.9%. In addition, the growth in assay [19] is 85.6%.
As to `CC[C@@H](CO)Nc1ccc2ncc(C#Cc3cncc(C(=O)Nc4ccc(CN5CCN(C)CC5)c(C(F)(F)F)c4)c3)n2n1`, the growth was -33.4% (active) in assay [1]; -51% (active) in assay [2]; -83.5% (active) in assay [3]; -20% (active) in assay [4]; -87.8% (active) in [5]; -21.1% (active) in [6]. The growth is -96.4% (active) in assay [7]; -34.5% (active) in assay [8]; -95.3% (active) in assay [9]; -43.4% (active) in assay [10]; -93.2% (active) in [11]; -9.99% (active) in assay [12]. Further, the growth was -55.4% (active) in assay [13]; -85.9% (active) in assay [14]; -53.5% (active) in assay [15]; -91.4% (active) in [16]; -82.8% (active) in assay [17]; -98.8% (active) in assay [18]. In addition, the growth in assay [19] is 7.24% (active); in assay [20], 3.44% (active).
